APP 5'UTR act = activators of APP 5'UTR luciferase reporter, primary screen, SH-SY5Y cells | SH-SY5Y APP 5'UTR luciferase reporter, luminescence; zero percent = DMSO vehicle wells | activation, % at 2 µM | 190,000 compounds, 1% hits | AID 1276, 2008;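 active means activation above a set limit, based on mean plus 3 SD of controls, cut at about 140% in these data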
ssDAF-12 act = S. stercoralis DAF-12 nuclear receptor activators, primary screen, cell-based, luminescence, HEK293, GRIP1 co-expression, lit1-tk-luc. activation, % at 6.8 µM. 370,000 compounds, 1% hits. Nuclear hormone receptor DAF-12 (Strongyloides stercoralis). HEK293 ssDAF-12/GRIP1 lit1-tk-luc reporter; % of 3 µM dafachronic acid response;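 active means activation above the mean over all tested compounds plus 3 SD, cut at about 0.9% in these data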;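 further: 0% = DMSO-only wells and 100% = 3 µM delta7-dafachronic acid wells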
hcDAF-12 act = H. contortus DAF-12 nuclear receptor activators, primary screen, cell-based, luminescence, HEK293, lit1-tk-luc reporter. HEK293 hcDAF-12 lit1-tk-luc reporter; 0% DMSO, 100% Δ7-dafachronic acid. activation, % at 6.8 µM. 370,000 compounds, 1.4% hits;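 active means activation above the mean of all tested compounds plus 3 SD, cut at about 5.5% in these data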;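 further: 100% = response to 3 µM Δ7-dafachronic acid high control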
NF-kB expr up = activators of NF-kB expression in neurons, primary screen, cell-based, HTS; human neuronal cells, NF-kB reporter expression; active compounds read high; fold change at 12.5 µM; 190,000 compounds, 1.6% hits; AID 1239, 2008; in the data active means fold change above about 3.3
hgDAF-12 ag = H. glycines DAF-12 receptor agonists, primary screen, cell-based, luminescence, HEK293, GAL4 fusion, UAS-luciferase | HEK293 GAL4-hgDAF12 UAS-luciferase reporter, agonist luminescence; normalized to butyrate control | activation, % at 6.8 µM | 370,000 compounds, 1.8% hits | AID 687014, 2013;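 active means activation above a cutoff set at the mean of all screened compounds plus 3 SD, cut at about 10% in these data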;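 further: 0% = DMSO wells and 100% = sodium butyrate wells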
Numbers without * were called inactive; x = no result given. Only some compounds are listed: those with a hit (about 3.4% of all), similar ones and a draw of the others.

SMILES	APP 5'UTR act	ssDAF-12 act	hcDAF-12 act	NF-kB expr up	hgDAF-12 ag
Cc1cccc(NC(=O)CN2C(=O)CCSc3ccccc32)c1C	x	-0.7	-0.3	x	-1.2
O=C(NNC(=O)c1cc2ccccc2oc1=O)c1ccccc1	x	-0.5	-0.5	x	1.5
CCC(C(=O)Nc1ccccc1N1CCCC1)c1cccc(C)c1 (stereo not drawn)	x	-1.1	0.6	x	2.5
O=C(Nc1nc2ccccc2s1)c1ccc2sc([C@H]3C[C@H](O)[C@@H](CO)O3)nc2c1	x	-0.8	0.3	x	11.2*
CCOC(=O)N1CCC(=NNc2nc3ccccc3s2)CC1	x	0.4	5.8*	x	10.1
COc1ccc2c(c1)OC/C(=C/c1cccs1)C2=O	131.4	-0.4	3.0	6.94*	9.6
Cn1cc(Cl)c(-c2nc3ccccc3[nH]2)n1	64.4	0.1	4.4	2.59	12.0*
CC(=O)Nc1ccc(C(=O)Nc2nc(-c3ccccn3)cs2)cc1	0.6	-0.8	2.9	1.23	4.9
CCNC(=O)C[C@H]1CC[C@H]2[C@@H](COc3ccc(NC(=O)c4ccc5c(c4)OCO5)cc3C(=O)N2C)O1	x	-1.1	-2.8	x	0.2
CCOC(=O)Cc1csc(NC(=O)c2cc3ccccc3o2)n1	17.6	-1.6	0.9	0.91	3.8
COc1ccc(OCc2cccc(C(=O)O)c2)cc1	x	0.2	5.8*	8.61*	5.4
COc1ccc(NC(=O)CN(C)C(=O)Cc2c[nH]c3ccccc23)cc1	x	0.4	6.4*	x	0.2
Nc1ccc2nc(N3CCOCC3)sc2c1	52.5	0.4	3.7	1	10.1
O=C(NCc1cccnc1)c1cc(-c2cccs2)on1	0.1	-1.1	1.3	3.14	11.5*
COc1ccc2c(c1)CN1CN(C3CCCC3)S(=O)(=O)CC21 (stereo not drawn)	x	-0.5	-1.4	x	4.8
COC(=O)NNC(=O)c1ccccc1OC	-1.2	-0.6	6.2*	1.08	-1.1
O=[N+]([O-])c1ccc(O)c(Nc2ncnc3ccccc23)c1	3.5	1.1*	3.1	1.15	-2.0
COC(=O)c1cc(C2(c3c[nH]c4ccccc34)CCN(C(=O)OC(C)(C)C)CC2)n2ccccc12	x	-0.8	0.6	x	2.0
CCC(C)c1ccc(NC(=O)c2cccnc2)cc1 (stereo not drawn)	103.9	-0.3	2.0	3.91*	9.9
C/C(=C\C(=S)Nc1ccccc1)Nc1cccc2ccccc12	-7.0	-0.5	3.5	1.19	0.8
CC(C)c1ccc(Nc2nnc(SCC(=O)NCC3CCCO3)s2)cc1 (stereo not drawn)	x	-0.8	0.3	x	11.9*
Cc1ccc2nc(C)c(C(=O)N/N=C/c3cccs3)n2c1	-18.3	-1.5	1.2	1.32	12.0*
CC(C)Oc1ccc(C(=O)NC2CCCCC2)cc1	x	0.2	5.0	2.74	6.5
CCc1ccc(Oc2c(Cl)cnn(-c3ccc(C)cc3)c2=O)cc1	x	-1.8	-0.1	x	0.5
O=C(O)c1ccccc1C(=O)Nc1cc(-c2ccccc2)[nH]n1	x	-0.9	-1.0	x	-1.1
SMILES	APP 5'UTR act	ssDAF-12 act	hcDAF-12 act	NF-kB expr up	hgDAF-12 ag
O=C(N/N=C/c1cccnc1)c1cc(Br)ccc1O	x	-0.8	2.2	x	12.4*
O=Nc1ccc(NO)c2ccccc12	x	1.2*	3.4	x	-1.4
Cc1cc2nc(/C=C/c3cccnc3)[nH]c2cc1C	x	1.7*	6.4*	x	6.8
CCCc1nn(C)c(C(=O)Nc2ccccc2)c1Cl	155.9*	-1.3	-1.6	0.6	-1.2
CCOC(=O)[C@]12CCCC=C1N(Cc1ccc(OC)cc1)C(=O)[C@@H]2CC(=O)N1CCCCC1	x	-0.8	-0.8	x	-2.4
O=C(NCc1ccc(Cl)cc1)C(=O)NCC1OCCN1C(=O)c1cccs1 (stereo not drawn)	19.5	-1.2	6.2*	0.89	0.0
CN(C)CCNC(=O)c1ccccc1-c1cc2ccccc2c(=O)o1	x	-0.2	0.1	x	2.5
O=C(O)c1ccc(N/N=C/c2cccc(C(F)(F)F)c2)cc1	x	-0.2	4.8	x	10.1
Cc1[nH]nc(Nc2ccc(Br)cc2)c1[N+](=O)[O-]	x	1.3*	3.9	x	11.9*
CCOC(=O)C1CCN(C(=O)C(C)(C)NC(=O)Nc2ccc(N(C)C)cc2)CC1	x	-1.9	0.0	x	-1.6
CC1CCc2nc(NC(=O)C3CC3)sc2C1 (stereo not drawn)	21.4	-0.3	3.7	1.94	5.9
CC(C)CC(=O)Nc1ccc2c(c1)oc1ccccc12	173.3*	-0.1	1.8	6.07*	9.9
Cc1cc(C)n2nc(S(=O)(=O)N(C)Cc3ccccc3)nc2n1	-2.2	-1.6	-1.1	1.75	-0.6
Cc1ccc(Sc2ccc(CN3CCCC3)cc2[N+](=O)[O-])cc1	7.3	-1.6	0.5	1.05	-0.8
COc1cc(CNc2cccc(F)c2)cc(Br)c1O	-6.9	1.5*	2.4	1.22	1.2
Cc1ccn2c(C(=O)N/N=C\c3cccs3)c(C)nc2c1	0.6	-0.9	-0.4	1.24	1.1
CC(=O)N1CCN(c2ccc(NCc3ccc(F)cc3)cc2)CC1	-18.4	-1.7	-1.2	0.87	-2.0
CCN(Cc1ccccc1)C(=O)CCCN1C(=O)COc2ccc(C)cc21	x	-1.8	-2.2	x	2.3
Fc1ccc(-c2csc(-c3cccnc3)n2)cc1F	x	-0.7	2.7	x	9.9
Cc1cc(NC(=O)CSc2nc(N)c(NC(=O)c3ccccc3)c(=O)[nH]2)no1	11.5	-1.7	2.5	1.11	3.1
Cc1nc(SCc2ccccc2)nc2c1CCC2	115.1	-0.2	-0.1	2.53	10.9*
C=CCOC(=O)N1CCN(C(=O)c2ccc3c(c2)nc(C)n3C2CCCC2)CC1	x	-1.3	-0.8	x	-2.8
O=C(C1CCCN1S(=O)(=O)c1ccc(Br)s1)N1CCN(c2ccccc2)CC1 (stereo not drawn)	x	-0.9	-0.2	x	-4.8
O=[N+]([O-])c1cccnc1NCCc1c[nH]c2ccccc12	x	1.0*	2.9	x	12.3*
Cc1cc(N2CCCN(C)CC2)n2nc(C)nc2n1	x	-1.1	-1.0	x	3.2
SMILES	APP 5'UTR act	ssDAF-12 act	hcDAF-12 act	NF-kB expr up	hgDAF-12 ag
COc1ccc(OCC(=O)N/N=C(\C)c2cccs2)cc1	x	-1.3	-0.7	x	0.8
O=C(/C=C/c1cccc(Oc2ccccc2)c1)N1CCOCC1	144.9*	-1.2	4.0	2.61	8.2
Oc1ccc(Nc2nc(-c3cccs3)cs2)cc1	14.0	-0.9	-1.6	1.09	-1.1
C=CCC(=O)NC(C)c1cnn(-c2ccccc2C)c1C (stereo not drawn)	2.4	1.0*	3.1	1.53	2.4
CCOC(=O)c1sc(NC(C)=O)cc1C	9.9	-1.0	-0.4	1	2.4
Cc1cc2nc(-c3ccccc3)c(Cc3ccsc3)n2c(C)c1Br	x	2.0*	2.2	x	5.8
c1ccc(CCNc2nc(-c3ccccn3)cs2)cc1	122.4	-1.2	2.2	4.1*	0.0

High-throughput results from PubChem BioAssay.
